Many of the other results were omitted from the sample, so hits are more common in it than they were.
LASV entry inh: Lassa virus entry inhibition. 300,000 compounds, 1.2% hits. Lassa virus pseudotype entry inhibition, cell reporter. AID 540256. Potency, µM (top dose mostly 37.9 µM), without a hit: at the top dose activity change, negative = inhibition, hits mostly inhibitors; calls by dose curve; tested in HEK293 cells; also: potency is read from the fitted curve at half-maximal effect; % is scaled to controls: 0 for no effect and ±100 for the full control effect; nearly all actives have a fitted effect of over 50% in size
Shiga inhibitor: Shiga toxin inhibition; Vero cells, Shiga toxin protein synthesis inhibition reporter; inhibition, % at 38.7 µM; 290,000 compounds, 9.2% hits; AID 2315; in the data active = inhibition mostly above about 28%, no sharp cut-off; inactive = mostly below about 43%; also: 0% is about no effect
CHX counter: affects cycloheximide protein synthesis inhibition readout, counter-screen; 300,000 compounds, 12% hits; cell reporter, cycloheximide protein synthesis inhibition counterscreen; max response, %; in the data active = max response mostly above about 13%, no sharp cut-off; inactive = mostly below about 14%; also: read at 38.3 µM for the half of the compounds with a filed dose; 0% is about no effect
AMA1 RON2 block: AMA1-RON2 (P. falciparum) interaction inhibition; AlphaScreen AMA1-biotinylated RON2 peptide binding; Potency, µM (series often up to 58.2 µM), inactives show at the top dose activity change, negative = inhibition, hits mostly inhibitors; 360,000 compounds, 0.2% hits; active = well fitted inhibition curve with a large enough effect; inconclusive = small, poorly fitted or top-dose-only effect; inactive = no such curve, though single readings can be large or run the other way;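 also: potency is read from the fitted curve at half-maximal effect; 0% = vehicle wells and -100% = peptide control; nearly all actives have a fitted effect of over 45% in size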
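AMA1 (3D7) with his tag at 25 nM final met compounds first, then biotinylated RON2 peptide at 25 nM; detection used donor plus acceptor beads, 10 µg/mL apiece, read by AlphaScreen after 30 min at room temperature.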
MARV entry inh: inhibitors of Marburg virus binding or cell entry. Marburg virus pseudotyped entry inhibition, cell reporter. Potency, µM (top dose mostly 37.8 µM), for inactives: at the highest dose activity change, negative = inhibition, most hits filed as inhibitors. 300,000 compounds, 1.8% hits; calls by dose curve; tested in HEK293 cells; also: potency is read from the fitted curve at half-maximal effect; % is scaled to controls: 0 for no effect and ±100 for the full control effect
* = called active by the depositor; [ ] = another dose, or the depositor's remark.

For C[C@@H]1CN([C@@H](C)CO)C(=O)c2cc(NC(=O)Nc3ccccc3)ccc2O[C@@H](C)CCCCO[C@H]1CN(C)C(=O)Nc1ccc(C(F)(F)F)cc1 the results were AMA1 RON2 block -6.2%.
Screening O=C(CSc1ccc(-c2cccs2)nn1)N1CCCCCC1 returned LASV entry inh -11.0%, Shiga inhibitor 44.1*, CHX counter 20.0*, AMA1 RON2 block 10.3% and MARV entry inh 12.6%.
Screening CC1=C(C(=O)N2CCCCC2)C(c2cccc(Cl)c2)n2c(nc3ccccc32)N1 (stereo not given) returned LASV entry inh -11.0%[46.1 µM] and MARV entry inh -18.0%[46.1 µM].
`COC(=O)C1=C(C)NC(=O)/C1=C\c1ccc2c(c1)OCO2` gave LASV entry inh 15.9%, Shiga inhibitor 14.0, CHX counter 34.3*, AMA1 RON2 block 5.9% and MARV entry inh 0.1%.
Screening CC(C)C[C@H](N)CSSC[C@@H](N)CC(C)C returned MARV entry inh 1.26µM*.
For COc1ccc2nc3oc(C(=O)N4CC(C)CC(C)C4)cc3cc2c1 (stereo not given) the results were Shiga inhibitor 55.7*, CHX counter 14.2 and AMA1 RON2 block 1.7%.
CC(=O)Nc1ccc2c(c1)C(=O)c1ccccc1C2=O was read as LASV entry inh 4.1%, Shiga inhibitor 83.6*, CHX counter 51.1*, AMA1 RON2 block -1.6% and MARV entry inh 3.3%.
For S=C(NCCCN1CCN(CCCNC(=S)NC2CCCCC2)CC1)NC1CCCCC1 the results were LASV entry inh -15.1%[46.1 µM], AMA1 RON2 block -8.2% and MARV entry inh inconclusive.
`O=C(NC(=S)Nc1cccnc1Cl)c1ccco1` gave Shiga inhibitor 55.0*, CHX counter 21.2* and AMA1 RON2 block 16.7%.
CC(/C=C/c1ccccc1)=N\NC(=O)c1cc(C)[nH]n1 was read as LASV entry inh 0.6%, Shiga inhibitor 32.7, CHX counter 36.1*, AMA1 RON2 block 86.7% and MARV entry inh 27.7%.
O=C(CNC(=O)c1ccccc1F)Nc1ccc2c(c1)OCO2 was read as AMA1 RON2 block 45.0%.
Screening CCOC(=O)CSc1nc(N)c(C#N)c(CC(C)C)c1C#N returned LASV entry inh -0.4%, Shiga inhibitor -22.3, CHX counter -3.6, AMA1 RON2 block 9.3% and MARV entry inh -5.6%.
For CN(C)c1nc(N(C)C)c2cnn(C)c2n1 the results were LASV entry inh -15.4%, AMA1 RON2 block 4.3% and MARV entry inh 9.5%.
For O=C(c1ccccc1Br)N(Cc1ccco1)C1CCS(=O)(=O)C1 (stereo not given) the results were LASV entry inh 1.7%[46.1 µM] and MARV entry inh 9.0%[46.1 µM].
Cc1cc(-c2nnc(CCC(=O)NCC(C)c3ccccc3)o2)no1 (stereo not given) was read as LASV entry inh inconclusive, Shiga inhibitor -1.3, CHX counter 13.4, AMA1 RON2 block 5.4% and MARV entry inh inconclusive.
For CCOc1ccccc1N(CC(=O)NC1CCCCC1)S(=O)(=O)c1ccc(C)cc1 the results were LASV entry inh inconclusive, Shiga inhibitor -5.9, CHX counter 2.2, AMA1 RON2 block -2.1% and MARV entry inh 3.16µM*.
Screening O=P1(O)OP(=O)(O)OP(=O)(O)O1.[Al] returned Shiga inhibitor -6.7 and CHX counter -6.2.
For N#Cc1ccccc1NC(=O)Nc1cccs1 the results were LASV entry inh 3.1%, Shiga inhibitor -22.4, CHX counter -3.3, AMA1 RON2 block 10.4% and MARV entry inh -0.7%.
For Cn1cc(C(=O)NCc2ccccc2)c2ccccc21 the results were LASV entry inh -28.7%[46.1 µM], Shiga inhibitor 3.3, CHX counter -1.1, AMA1 RON2 block -4.5% and MARV entry inh inconclusive.
Screening O=C(NCC1CCCO1)C(=O)c1c[nH]c2ccccc12 (stereo not given) returned Shiga inhibitor 162.2*, CHX counter 27.4* and AMA1 RON2 block 6.4%.
Cc1ccc(C)c(OCc2cc(C(=O)NC(C)c3cnn(C)c3)no2)c1 (stereo not given) was read as LASV entry inh -1.6%[46.1 µM], Shiga inhibitor 17.4, CHX counter 11.0, AMA1 RON2 block 11.0% and MARV entry inh -1.4%[46.1 µM].
`O=C(Nc1ccc(SC(F)F)cc1)C12CCC(CC1)C2` gave LASV entry inh 2.0%[46.1 µM], Shiga inhibitor 77.2*, CHX counter 18.8*, AMA1 RON2 block 10.1% and MARV entry inh 0.7%[46.1 µM].
Screening Cc1cc(C(=O)NNC(=O)c2ccc(C)c([N+](=O)[O-])c2)c(C)o1 returned LASV entry inh -9.2%, AMA1 RON2 block 42.7% and MARV entry inh -18.9%[46.1 µM].
